RN4220 kill = growth inhibition of S. aureus RN4220, primary screen, OD600; 0.33% of 330,000 active; AID 1259311, 2017; inhibition, % (no concentration beside the values); 16 h; in the data active = inhibition above about 85%
DUSP3 inh = VHR1 phosphatase inhibitors, primary screen, biochemical, absorbance, uHTS | Dual specificity protein phosphatase 3 (Homo sapiens), P51452 | recombinant VHR phosphatase, pNPP absorbance | inhibition, % at 13.3 µM | 0.52% of 290,000 active | AID 1654, 2009; in the data active = inhibition above about 50%
Target sequence (P51452 whole entry, looked up): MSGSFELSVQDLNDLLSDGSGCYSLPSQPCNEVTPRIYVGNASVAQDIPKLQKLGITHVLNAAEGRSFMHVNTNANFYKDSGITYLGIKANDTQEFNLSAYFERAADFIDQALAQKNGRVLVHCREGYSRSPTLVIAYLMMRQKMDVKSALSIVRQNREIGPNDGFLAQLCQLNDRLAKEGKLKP
Mtb hypoxia inh = PubChem AID 1159583; M. tuberculosis hypoxia-regulated fluorescent reporter, fluorescence; fluorescence inhibition, % (test concentration not listed); 0.1% of 300,000 active; in the data active = fluorescence inhibition mostly above about 23%, no sharp cut-off; inactive = mostly below about 17%
PriA SSB inh = inhibitors of Klebsiella pneumoniae PriA binding to SSB C-terminal tail, primary screen, biochemical, AlphaScreen | PriA–SSB C-terminal tail interaction (Klebsiella pneumoniae) | AlphaScreen SSBct-PriA binding, biotinylated peptide | inhibition, % at 33 µM | 0.6% of 430,000 active; in the data active = inhibition mostly above about 37%, no sharp cut-off; inactive = mostly below about 20%
PfHsp40 yeast = rescue of yeast from PfHsp40 toxicity, primary screen, S. cerevisiae, ATP luminescence; S. cerevisiae expressing PfHsp40, growth rescue; growth rescue, % at 12.5 µM; 0.68% of 340,000 active; AID 504582, 2011; in the data active = growth rescue above about 28%, passing the limit was not always enough; inconclusive = no clear call, values can overlap the other calls;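 also: yeast W303a lacking pdr1 and pdr3 grown in galactose medium; growth measured after three days at 30 °C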
ugtP null kill = growth inhibition of ugtP-null S. aureus, primary screen, RN4220 ugtP deletion, OD600 | 0.54% of 330,000 active | 16 h | growth inhibition, % (concentration not given with the values); in the data active = growth inhibition above about 68%
Numbers stand for hits; i = inactive; ? = inconclusive; nt = no result given; ! = repeats disagree. Sampled rows, rich in hits. Any-hit rate of the full collection: about 1.8%.

SMILES	RN4220 kill	DUSP3 inh	Mtb hypoxia inh	PriA SSB inh	PfHsp40 yeast	ugtP null kill
C=CCN(CC=C)C(=S)NC(=O)c1ccc(C)c(Br)c1	i	i	i	i	296	i
Cn1c2ccccc2c2cc(C(=O)O)ccc21	i	i	i	i	42	i
O=C1C(SCCO)=C(SCCO)C(=O)c2ccccc21	nt	nt	nt	101.3	i	nt
Cc1c(Cl)cccc1-c1ccc(/C=N/n2cnnc2)o1	nt	59	nt	nt	i	nt
CCCCCCSc1ccc(-c2nc3ccccn3c2NCCCC)cc1	i	nt	i	i	324	i
COc1ccccc1-n1c(SCc2ccc(Cl)c(Cl)c2)nc2c(c1=O)SCC2	nt	nt	nt	i	nt	nt
COc1cc2ccccc2cc1C(=O)N(CCN(C)C)c1nc2c(OC)ccc(OC)c2s1	i	i	i	46	i	i
COC(=O)c1[nH]c2ccc(C)cc2c1NS(=O)(=O)c1ccc(OC)cc1OC	nt	nt	nt	57	nt	nt
CN(C)/C=C1/N=C(c2ccccc2)OC1=O	i	i	nt	i	i	i
O=C(CCCSc1ccc(NC(=O)c2cccs2)nn1)Nc1cnc2ccccc2c1	nt	nt	nt	i	nt	nt
O=C(Nc1nnc(-c2cccs2)o1)[C@@H]1COc2ccccc2O1	nt	nt	nt	i	nt	nt
Clc1ccc2c(c1)c1ccccc1n2CN1CCOCC1	i	i	nt	i	31.2	i
Cc1ccc(CNC(=O)C2CCN(c3nn4c(=O)cc(C)nc4s3)CC2)cc1	i	i	i	i	i	i
O=C(NCc1ccnc(-c2ccsc2)c1)c1cccnc1	nt	nt	nt	i	nt	nt
CCN1CCCC1CNC(=O)c1cc([N+](=O)[O-])c(N(C)C)cc1OC (stereo unspecified)	i	57	i	i	i	i
COCCN(Cc1ccsc1)S(=O)(=O)Cc1ccc(C(F)(F)F)cc1	nt	nt	nt	i	nt	nt
Cn1nnnc1SCc1ccc(O)c2ncccc12	nt	nt	nt	124	nt	nt
COc1cc(C)c(Cl)cc1S(=O)(=O)NCCC1=CCCCC1	nt	nt	nt	i	nt	nt
Cc1ccc(-c2[nH]nc(N)c2N=Nc2ccccc2C)cc1	i	i	i	i	i	i
Cc1nc(N(C)C)nc(C)c1NC(=O)CCc1ccccc1	nt	nt	nt	i	nt	nt
O=C(CN1CCCC1)Nc1sc2c(c1C(=O)Nc1ccc(Br)cc1)CCC2	nt	i	nt	75	i	nt
COc1cc2nc(N(CCN(C)C)C(=O)c3ccc4ccccc4c3)sc2cc1OC	i	i	i	39!	i	i
CCSc1nc2sc3c(c2c(=O)n1C1CCCCC1)CCN(C)C3	i	i	i	i	i	i
O=[N+]([O-])c1cc(S(=O)(=O)c2ccc(N3CCCCC3)c([N+](=O)[O-])c2)ccc1N1CCCCC1	i	i	i	42	i	i
Cc1c(Cc2c(Cl)cccc2Cl)c(=O)ccn1C(C)c1ccccc1 (stereo unspecified)	98	i	i	i	52	99
SMILES	RN4220 kill	DUSP3 inh	Mtb hypoxia inh	PriA SSB inh	PfHsp40 yeast	ugtP null kill
CCCCNc1c(-c2ccc(OC)c(SC3CCCCC3)c2)nc2cc(C)ccn12	i	nt	i	i	i	i
COc1ccccc1C(=O)Nc1ccnn1C1CCN(CCC(C)c2ccc(C)o2)CC1 (stereo unspecified)	i	i	i	i	i	i
CC1(C)CC(=O)C(C(=O)Cc2ccccc2[N+](=O)[O-])C(=O)C1	i	i	i	i	29	i
COc1ccc2nc(N3CC(C(=O)N4CCCc5ccccc54)C3)sc2c1	nt	nt	nt	i	nt	nt
O=C(CSc1nnc(Cn2ccc(=O)[nH]c2=O)o1)NCc1ccco1	nt	nt	nt	i	nt	nt
Cn1ccnc1SCc1ccc(O)c2ncccc12	nt	nt	nt	128	nt	nt
Cc1ccc(CO/N=C/C2=C(Cl)c3ccccc3CC2)cc1	nt	i	nt	nt	i	nt
Cc1cc(NC(=O)Nc2ccccc2)ccc1N1CCCC1=O	nt	nt	nt	i	nt	nt
Cc1c(CCOC(=O)C2C3CC4CC(C3)CC2C4)sc[n+]1CC(=O)c1ccc(Br)cc1 (stereo unspecified)	92!	i	i	i	i	i
O=[N+]([O-])c1ccc(Nc2ccccc2O)c2nonc12	i	i	nt	41	i	i
CN(C)c1ccc(C=c2c3ccccc3n3c2cc(-c2ccc(Cl)cc2)[n+]3C)cc1	nt	nt	nt	nt	219	nt
CC(C(=O)OCC(=O)c1ccccc1)N1C(=O)C2C3CCC(C3)C2C1=O (stereo unspecified)	i	54	i	i	i	i
COc1cccc(C(=O)NNC(=O)c2ccc(=O)n(Cc3ccccc3)c2)c1	nt	nt	nt	i	nt	nt
CC(C)(C)c1ccc(-c2nn3c(-c4ccccn4)nnc3s2)cc1	nt	nt	nt	i	nt	nt
CCOC(=O)CSc1nc2c(sc(=S)n2-c2ccccc2)c(=O)n1-c1ccc(OC)cc1OC	i	52.6	i	i	i	i
CCOc1ccc(-n2ccnc2SCC(=O)Nc2nnc(CC)s2)cc1	i	55	nt	i	i	i
O=S(=O)(c1ccc2c(c1)OCCO2)N1CCN(c2cccc(Cl)c2)CC1	i	i	nt	i	i	i
CCOC(=O)c1ccc(NC(=O)CC2C(=O)OCCN2CC)cc1 (stereo unspecified)	i	i	i	i	219	i
Cc1ccc(Cn2ncc(Cl)c(Cl)c2=O)cc1	i	i	nt	i	i	i
CCOc1ccc(CCNC(=O)Cn2ccc3cc(S(=O)(=O)N4CCCC4)ccc32)cc1	i	53	i	i	i	i
C=CC1=C(C(=O)O)N2C(=O)C(NC(=O)Cc3ccccc3)C2SC1 (stereo unspecified)	101	i	nt	i	i	101
CCOc1ccc(NCc2ccccc2OCc2cccc(F)c2)cc1	i	i	i	i	i	92
COc1ccccc1NC(=O)CSc1nnc(-c2ccccc2)n1Cc1ccco1	nt	nt	nt	54.9	nt	nt
CNC(=O)c1cc2c(cn1)[nH]c1ccccc12	i	nt	i	i	60	i
O=C(CCn1c(=O)oc2ccccc21)Nc1cc(F)ccc1F	nt	nt	nt	i	nt	nt
SMILES	RN4220 kill	DUSP3 inh	Mtb hypoxia inh	PriA SSB inh	PfHsp40 yeast	ugtP null kill
c1ccc(C2=NNC(=NCc3ccc4c(c3)OCO4)SC2)cc1	i	i	i	47	i	i
COc1ccc(Cl)cc1C(=O)NNC(=S)NC(=O)c1cc(-c2ccc(Cl)cc2)nc2ccccc12	115	i	nt	i	i	i
Cn1nc(-c2ccco2)cc1C(=O)O	nt	nt	nt	i	nt	nt
Cc1cc(N2CCN(c3ccc(C(F)(F)F)cc3[N+](=O)[O-])CC2)c2ccccc2n1	i	i	i	46	i	i
CC(C)n1nnc(-c2ccc(C(=O)Nc3nc(-c4ccccn4)cs3)cc2)n1	nt	nt	nt	74	nt	nt
COc1ccc(NC(=O)CN(C)C(=O)c2cccc3ccccc23)cc1	i	nt	i	i	i	i
COc1cc(-c2nnc(NC(=O)c3ccccc3S(C)(=O)=O)o2)cc(OC)c1OC	nt	nt	nt	i	nt	nt
Cc1ccc2nc(-c3cccc(NS(C)(=O)=O)c3)cc(-c3ccccc3)c2c1	i	i	i	i	i	94.1
O=C(O)CSc1cc(NS(=O)(=O)c2cccc([N+](=O)[O-])c2)c2ccccc2c1O	i	i	i	i	96	i
S=C(NCCc1ccc(Cl)cc1)NC1CCCCC1	nt	i	nt	i	200	nt
CC1(C)COCN1C(=O)C1CCN(c2ccc(-n3cncn3)nn2)CC1	nt	nt	nt	i	nt	nt
